The values below come from PubChem BioAssay AID1259415 (National Center for Advancing Translational Sciences (NCATS), 2018).

The structures appear in SMILES notation. Out of some 410,000 compounds screened, about 18,000 (4.4%) were called active. Not shown: some 7% with an inconclusive outcome. This excerpt belongs to a sample that is enriched for actives. Values without a mark were called inactive. Rule as the data show it: active = activity change below about -60%; inconclusive = no clear call, values can overlap the other calls; inactive = above about -39%.
% is scaled to controls: 0 for no effect and ±100 for the full control effect.

The assay can be described thus: qHTS Assay for inhibitors of the human cytomegalovirus (HCMV). The settings on record: HFF cells, HCMV-luciferase reporter, 72 h; at 57.5 µM; active compounds read low. From the text:
NCGC Assay Overview: Infection with human cytomegalovirus (HCMV) continues to pose significant threats for pregnant women and immunocompromised hosts. HCMV causes serious morbidity and mortality in transplant recipients, and congenital HCMV is the leading infectious cause of mental retardation and deafness in children. In the 1990s, the annual costs associated with the disease burden of congenital CMV were estimated at around $2 billion. A HCMV vaccine is not available yet and HCMV therapies result in intolerable side effects and emergence of drug resistant viruses. […] Towards this goal we have developed and characterized a luciferase HCMV reporter that was initially used in 96 well plates and then optimized to 1536-well plates for utilization in screening of the MLSMR collection, the NGCG diversity collection and the NCGC Pharmaceutical Collection of approved and investigational drugs.
NCGC Assay Protocol Summary:
This is a cell-based assay for HCMV inhibition in HFFs cells. The screening used 2 compound doses and the HCMV-luciferase at MOI of 1 PFU/cell. Cells were treated and infected with HCMV. At 72 h post infection cell lysates were collected and luciferase activity was determined using the Glomax-Multi + Detection System (Promega, Madison, WI). Data were normalized to the controls for basal activity (buffer only) and known HCMV inhibitors Salinmoycin.
1536-well assay protocol for the assay:
(1) Add 3 ul CMV/HFF cell culture. 1000 cells/well in DMEM nirmal media.
(2) Incubate 16 hr at 37C.
(3) Add 23 nl control compound, 10uM of Salinomycin.
(4) Add 23 nl compounds in DMSO solution.
(5) Add 3 ul CMV suspension. Final 1 puf/ul, Virus stock 2000pfu/ul
(6) Incubate 72 hrs at 37C.
(7) Add 4 ul OneGlo Luc Reagent.
(8) Incubate 5 min at room temperature.
In general terms: In qHTS, concentration-response curves come from the screen itself.
Consider `O=c1c(NCc2cccs2)nccn1-c1ccccc1`, for which the activity change, negative = inhibition was 54.2%.

As for `COc1cc(OC)c(NC(=O)c2cnc(N3CCCC3)nc2C)cc1Cl`, the activity change, negative = inhibition was -14.2%.

Consider `Cc1cccc(NC(c2cccc(F)c2)c2ccc3ccc(C)nc3c2O)n1` (stereo unspecified), for which the activity change, negative = inhibition was 84.7%.

Regarding `N#Cc1ccccc1NC(=O)COc1c(Br)cc(Br)c2cccnc12`, the activity change, negative = inhibition was 85.2%.

`O=C(Nc1nnc(C2COc3ccccc3O2)o1)c1ccc(F)cc1` (stereo unspecified): the activity change, negative = inhibition is -81.3% (active).

Consider `COc1ccc2c(CC(=O)N3CCc4cc(OC)c(OC)cc4C3)coc2c1`, for which the activity change, negative = inhibition was -13.1%.

Take `CCOc1ccccc1N(CC)C(=O)c1cc2ccc3cccnc3c2[nH]1`: the activity change, negative = inhibition is 36.8%.

As for `COc1ccc(/C(N)=N/OC(=O)Oc2ccccc2)cc1`, the activity change, negative = inhibition is 9.17%.

Take `COc1cc(C(=O)Nc2ccc(-n3c(C)nc4ccccc4c3=O)cc2)cc(OC)c1OC`: the activity change, negative = inhibition is -1.41%.

Turning to `COc1ccc(NS(=O)(=O)c2ccc(NC(C)=O)cc2)cc1OC`, the activity change, negative = inhibition was -79.8% (active).

For the compound `CNS(=O)(=O)c1ccc(N2CCCC2=O)c([N+](=O)[O-])c1`, the activity change, negative = inhibition is -21%.

For the compound `CCOC(=O)c1ccc(CN(Cc2ccccc2)S(=O)(=O)c2ccc(Cl)cc2)cc1`, the activity change, negative = inhibition was -6.46%.

Regarding `COc1cc(NC(=O)CSc2nc3nc(C)c(Cc4ccc(C)cc4)c(C)n3n2)cc(OC)c1OC`, the activity change, negative = inhibition was 0%.

For the compound `CC(=O)c1ccc(N2CCN(C(=O)c3ccc4nc[nH]c4c3)CC2)cc1`, the activity change, negative = inhibition is -12%.

With `COc1cc(NC(=O)CN2CCN(S(=O)(=O)c3ccc(Br)cc3)CC2)cc(OC)c1`, the activity change, negative = inhibition is 10.7%.

Take `CCOC(=O)CSC1=Nc2ccccc2C2=NC(CCC(=O)NCc3ccc(F)cc3)C(=O)N12` (stereo unspecified): the activity change, negative = inhibition was -5.13%.

Take `CN1C(=O)CC[C@@H](S(=O)(=O)c2ccccc2)[C@@H]1c1ccccc1`: the activity change, negative = inhibition is 9.42%.

`COc1cccc(-n2c(SCC(=O)NC3CCCCC3)nc3n[nH]c(C)c3c2=N)c1`: the activity change, negative = inhibition is 28%.

For `COC(=O)c1ccc(NC(=S)NN2CCOCC2)cc1`, the activity change, negative = inhibition is 35.3%.

Regarding `Cc1ccc(S(=O)(=O)N2[C@@H](c3cccc4ccccc34)C(C(=O)O)=C[C@H]2C(C)(C)C)cc1`, the activity change, negative = inhibition was -14.1%.

As for `Cc1cccc(C(=O)N2c3nc(-c4ccco4)nn3C3(CCCCC3)[C@@H]3CCCC[C@@H]32)c1`, the activity change, negative = inhibition was -17.9%.

For `COC1=C[C@@H]2[C@@H]3Cc4ccc(OC)c(O)c4[C@]2(CCN3C)CC1=O`, the activity change, negative = inhibition is -68% (active).

In the case of `Cc1ccc(Cn2c(CNC(=O)Cc3cccc(C)c3)nc3cccnc32)cc1`, the activity change, negative = inhibition is -7.33%.

As to `CSc1ccc(Cl)c(C(=O)OCC(=O)N2CCNC2=O)c1`, the activity change, negative = inhibition is -17%.

Take `CCOC(=O)c1cc2c(=O)[nH]c(C(Cl)(Cl)Cl)nc2o1`: the activity change, negative = inhibition is -14.4%.

Turning to `CCC(=O)Nc1c(C(=O)N2CCN(c3ccc(F)cc3)CC2)oc2ccccc12`, the activity change, negative = inhibition is -20.1%.

For the compound `O=C(Nc1ccccc1Cl)N1CCC(CN2CCCC2)CC1`, the activity change, negative = inhibition is 37.3%.

Take `CCOC(=O)C1(S(=O)(=O)c2ccc(Cl)cc2)CCN(Cc2ccccc2)CC1`: the activity change, negative = inhibition was -98.6% (active).

Turning to `COc1ccc(-c2cn3nc(N4CCC(C(=O)Nc5cccc(C)c5C)CC4)sc3n2)cc1`, the activity change, negative = inhibition was 0%.

As to `O=C(CSc1ncc(CO)n1Cc1ccc(F)cc1)NCc1ccco1`, the activity change, negative = inhibition was -7.64%.

As for `Cc1cccc(NC(=O)CSc2nc3c(oc4ccccc43)c(=O)n2-c2ccc(F)cc2)c1`, the activity change, negative = inhibition was -12%.

For `COc1cccc(N2CCN(c3ccc4nnc(CCC(=O)N5CCN(C)CC5)n4n3)CC2)c1`, the activity change, negative = inhibition is -14.4%.

Take `CCc1cc2c(-c3ccccc3)cc(=O)oc2c2c1OCN(Cc1ccc(C)cc1)C2`: the activity change, negative = inhibition was 0.791%.

On to `Cc1ccc2nc(-c3ccc(O)cc3)c(Nc3ccc4c(c3)OCO4)n2c1`, for which the activity change, negative = inhibition is 27.1%.

For `C=C(C)C1CC=C(C)/C(=N\NC(=O)CNc2ccccc2OC)C1` (stereo unspecified), the activity change, negative = inhibition was -21.5%.

On to `Cc1cc(-c2ccc(S(=O)(=O)N3CCN(c4cccc(C(F)(F)F)c4)CC3)s2)on1`, for which the activity change, negative = inhibition is -38.1%.

With `Cc1ccccc1-c1nc(SCC(=O)N(C)c2ccccc2)c2c(=O)n(C)c(=O)n(C)c2n1`, the activity change, negative = inhibition is 27.2%.

Take `Cc1cccc(C)c1NC(=S)N1CCCCCC1`: the activity change, negative = inhibition is -64.3% (active).

With `CCOc1ccc(NCCC(=O)c2ccc3c(c2)OCO3)cc1`, the activity change, negative = inhibition was -3.98%.

For `O=C(Nc1ccc(-c2csc(Nc3cccc(C(F)(F)F)c3)n2)cc1)c1cccc(C(F)(F)F)c1`, the activity change, negative = inhibition is -66.8% (active).

In the case of `O=C1C=C(NCCNc2c(F)c(F)c(CO)c(F)c2F)CCC1`, the activity change, negative = inhibition was 74.7%.

Take `Cc1nc(-c2ccccc2C(C)C)nc(NCc2ccc(-c3cccnc3)cc2)c1C`: the activity change, negative = inhibition is 28%.

With `CCn1c(CSCc2c(Cl)cccc2Cl)n[nH]c1=S`, the activity change, negative = inhibition was -67.6% (active).

For the compound `CCOC(=O)c1c(CN2CCOCC2)n(-c2ccccc2)c2ccc(O)cc12`, the activity change, negative = inhibition is -73% (active).

For the compound `O=C(CNC(=O)COc1ccccc1)NCCc1ccccn1`, the activity change, negative = inhibition was 31.2%.

As to `CC(C)(Oc1ccc(C2CC2(Cl)Cl)cc1)C(=O)O` (stereo unspecified), the activity change, negative = inhibition is -0.36%.
